We go through 15 sequences from paper PMC3218832.

Targets include RELARELA (p65 homodimer) (Homo sapiens, UniProt Q04206 1-307); p50p50 homodimer (Homo sapiens, UniProt P19838 7-356); RELB subunit;p50 subunit (Homo sapiens;Homo sapiens, UniProt Q01201;P19838 120-401;7-356).
What all share (experiment): protein binding microarray; high values mean tight binding
What all share (conditions): dsDNA, one strand shown

In a further assay the target is T1, p52p52 homodimer (Homo sapiens, UniProt Q00653 4-332).
T1 sequence: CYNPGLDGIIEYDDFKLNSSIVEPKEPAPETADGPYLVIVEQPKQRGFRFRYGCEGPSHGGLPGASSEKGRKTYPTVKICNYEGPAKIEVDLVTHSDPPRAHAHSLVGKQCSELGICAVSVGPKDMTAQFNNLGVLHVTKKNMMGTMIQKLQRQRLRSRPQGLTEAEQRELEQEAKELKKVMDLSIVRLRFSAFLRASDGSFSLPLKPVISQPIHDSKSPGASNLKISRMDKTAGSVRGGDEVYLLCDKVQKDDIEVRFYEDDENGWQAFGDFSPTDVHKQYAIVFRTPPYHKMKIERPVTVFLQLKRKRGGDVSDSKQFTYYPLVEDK

Assay [1] deals with RELA (p65) subunit of heterodimer;p50 subunit (Homo sapiens;Homo sapiens, UniProt Q04206;P19838 1-307;7-356).
For assay [2], the target named is RELA (p65) subunit of heterodimer;p52 subunit (Homo sapiens;Homo sapiens, UniProt Q04206;Q00653 1-307;4-332).
The target in the next assay is T2, RELB subunit;p52 subunit (Homo sapiens;Homo sapiens, UniProt Q01201;Q00653 120-401;4-332).
T2 sequence 1: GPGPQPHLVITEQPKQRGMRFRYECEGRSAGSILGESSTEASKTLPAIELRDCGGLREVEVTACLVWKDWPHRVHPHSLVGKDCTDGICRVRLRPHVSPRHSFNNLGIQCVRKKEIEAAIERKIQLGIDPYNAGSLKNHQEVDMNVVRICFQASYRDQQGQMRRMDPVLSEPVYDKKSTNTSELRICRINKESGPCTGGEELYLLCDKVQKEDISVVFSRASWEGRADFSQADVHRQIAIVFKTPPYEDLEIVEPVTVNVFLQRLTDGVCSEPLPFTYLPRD
T2 sequence 2: T1 sequence

The target of assay [3] is C-Rel subunit;p50 subunit (Homo sapiens;Homo sapiens, UniProt Q04864;P19838 1-285;7-356).
Assay [4] has as its target T3, C-Rel subunit;p52 subunit (Homo sapiens;Homo sapiens, UniProt Q04864;Q00653 1-285;4-332).
T3 sequence 1: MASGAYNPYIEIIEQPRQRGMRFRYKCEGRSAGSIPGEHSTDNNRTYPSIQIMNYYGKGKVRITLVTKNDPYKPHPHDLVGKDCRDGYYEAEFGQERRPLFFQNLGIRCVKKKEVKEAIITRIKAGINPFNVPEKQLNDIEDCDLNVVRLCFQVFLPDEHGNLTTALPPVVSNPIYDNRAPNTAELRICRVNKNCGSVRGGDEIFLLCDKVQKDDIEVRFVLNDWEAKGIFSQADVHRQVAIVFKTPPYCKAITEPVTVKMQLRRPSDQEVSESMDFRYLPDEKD
T3 sequence 2: T1 sequence

p50p50 homodimer, sequence (P19838 7-356): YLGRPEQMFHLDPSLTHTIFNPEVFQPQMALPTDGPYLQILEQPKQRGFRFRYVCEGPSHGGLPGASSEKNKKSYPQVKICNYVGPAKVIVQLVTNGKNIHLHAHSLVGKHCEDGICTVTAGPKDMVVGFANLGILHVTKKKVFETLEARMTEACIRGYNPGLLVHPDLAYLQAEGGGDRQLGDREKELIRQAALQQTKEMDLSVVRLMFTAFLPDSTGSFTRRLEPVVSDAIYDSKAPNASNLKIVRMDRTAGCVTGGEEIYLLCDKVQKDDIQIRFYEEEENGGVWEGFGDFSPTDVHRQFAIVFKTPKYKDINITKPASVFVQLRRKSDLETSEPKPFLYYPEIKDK
RELA (p65) subunit of heterodimer;p50 subunit, sequence (Q04206 1-307, chain 1 of 2): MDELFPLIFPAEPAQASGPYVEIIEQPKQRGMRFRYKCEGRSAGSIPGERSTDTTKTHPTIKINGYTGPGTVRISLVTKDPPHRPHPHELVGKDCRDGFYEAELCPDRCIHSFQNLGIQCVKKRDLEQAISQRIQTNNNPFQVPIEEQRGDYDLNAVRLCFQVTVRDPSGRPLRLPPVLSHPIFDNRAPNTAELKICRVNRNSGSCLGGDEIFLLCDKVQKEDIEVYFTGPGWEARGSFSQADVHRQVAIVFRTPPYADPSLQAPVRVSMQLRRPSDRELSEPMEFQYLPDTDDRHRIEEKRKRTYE
RELA (p65) subunit of heterodimer;p50 subunit, sequence (P19838 7-356, chain 2 of 2): as the sequence (P19838 7-356) above
RELARELA (p65 homodimer), sequence (Q04206 1-307): as the sequence (Q04206 1-307, chain 1 of 2) above

Turning to CAGGAGGTCCT, the binding signal with RELARELA (p65 homodimer) is 0.426 z-score; in the assay with p50p50 homodimer, -1.52 z-score; with p52p52 homodimer, -0.389 z-score; in assay [1], -0.781 z-score; in [2], -0.822 z-score; with RELB subunit;p50 subunit, -0.523 z-score. Also, the figures for the binding signal (in the assay with RELB subunit;p52 subunit; in [3]; in assay [4]) were -0.466 z-score, -0.953 z-score and -0.415 z-score, respectively.

For AAATTGCTCCT, the binding signal in the assay with RELARELA (p65 homodimer) was -0.35 z-score; with p50p50 homodimer it was -1.61 z-score; with p52p52 homodimer, -0.602 z-score; in assay [1] it was -0.644 z-score; in assay [2], -0.813 z-score; in the assay with RELB subunit;p50 subunit, -0.967 z-score. Further, the results for the binding signal (with RELB subunit;p52 subunit; in assay [3]; in assay [4]) were -0.7 z-score, -1.33 z-score and -0.903 z-score, respectively.

Consider AAGTGATTCCT, for which the binding signal is -0.0511 z-score with RELARELA (p65 homodimer); -0.869 z-score in the assay with p50p50 homodimer; -0.482 z-score with p52p52 homodimer; -0.602 z-score in assay [1]; -0.719 z-score in [2]; -0.843 z-score with RELB subunit;p50 subunit. Further, the binding signal in the assay with RELB subunit;p52 subunit was -0.976 z-score; in assay [3] it was -0.572 z-score; in assay [4], -0.598 z-score.

Take CAAGATTCCCT: the binding signal was found to be 0.527 z-score in the assay with RELARELA (p65 homodimer); 1.13 z-score with p50p50 homodimer; 0.975 z-score with p52p52 homodimer; 0.96 z-score in assay [1]; 0.948 z-score in assay [2]; 1.02 z-score with RELB subunit;p50 subunit. The binding signal in the assay with RELB subunit;p52 subunit was determined as 1.01 z-score; in assay [3], 1.06 z-score; in [4], 0.715 z-score.

CGGAACGTCCC: the binding signal with RELARELA (p65 homodimer) came to 1.16 z-score; with p50p50 homodimer, 0.116 z-score; with p52p52 homodimer, 0.505 z-score; in assay [1] it was 0.933 z-score; in [2], 0.956 z-score; in the assay with RELB subunit;p50 subunit it was 0.184 z-score. Moreover, the figures for the binding signal (with RELB subunit;p52 subunit; in assay [3]; in assay [4]) were 0.327 z-score, 0.44 z-score and 0.748 z-score, respectively.

On to CGAGTCTTCCC, for which the binding signal with RELARELA (p65 homodimer) was 0.331 z-score; in the assay with p50p50 homodimer it was -0.565 z-score; in the assay with p52p52 homodimer, -0.302 z-score; in assay [1], -0.0997 z-score; in [2], -0.304 z-score; with RELB subunit;p50 subunit it was -0.386 z-score. Besides, the figures for the binding signal (with RELB subunit;p52 subunit; in assay [3]; in assay [4]) were -0.409 z-score, 0.0328 z-score and -0.153 z-score, respectively.

Consider AAGGAACCCCT, for which the binding signal is -0.469 z-score with RELARELA (p65 homodimer); 0.961 z-score with p50p50 homodimer; 0.532 z-score in the assay with p52p52 homodimer; 0.281 z-score in assay [1]; 0.861 z-score in [2]; 0.479 z-score with RELB subunit;p50 subunit. Besides, the results for the binding signal (in the assay with RELB subunit;p52 subunit; in assay [3]; in assay [4]) were 0.874 z-score, 0.215 z-score and 0.603 z-score, respectively.

For AGGATGTTCCC, the binding signal was 0.975 z-score with RELARELA (p65 homodimer); -0.225 z-score with p50p50 homodimer; -0.143 z-score with p52p52 homodimer; 0.237 z-score in [1]; 0.0834 z-score in [2]; -0.426 z-score with RELB subunit;p50 subunit. For the same sequence, the binding signal with RELB subunit;p52 subunit was -0.342 z-score; in assay [3] it was 0.00777 z-score; in [4], -0.0123 z-score.

CGATGTACCCC: the binding signal with RELARELA (p65 homodimer) was 0.132 z-score; with p50p50 homodimer, 0 z-score; in the assay with p52p52 homodimer, -0.0732 z-score; in [1] it was -0.125 z-score; in [2] it was 0.16 z-score; in the assay with RELB subunit;p50 subunit, 0.299 z-score. The binding signal was 0.491 z-score in the assay with RELB subunit;p52 subunit, 0.113 z-score in [3] and 0.101 z-score in assay [4].

Turning to GGAGTTTTCCT, the binding signal with RELARELA (p65 homodimer) was 1.88 z-score; with p50p50 homodimer, -0.38 z-score; in the assay with p52p52 homodimer, -0.329 z-score; in assay [1], 0.312 z-score; in assay [2], -0.0971 z-score; with RELB subunit;p50 subunit, -0.676 z-score. In addition, the binding signal is -0.581 z-score with RELB subunit;p52 subunit, 0.446 z-score in assay [3] and 0.304 z-score in assay [4].

Turning to AAAGTGCCCCC, the binding signal with RELARELA (p65 homodimer) was found to be 0.331 z-score; in the assay with p50p50 homodimer, 1.09 z-score; with p52p52 homodimer, 0.518 z-score; in [1], 0.793 z-score; in assay [2] it was 0.904 z-score; with RELB subunit;p50 subunit, 0.839 z-score. Also, the binding signal with RELB subunit;p52 subunit is 1.17 z-score; in assay [3], 0.964 z-score; in [4], 0.619 z-score.

With AAATGACCCCT, the binding signal with RELARELA (p65 homodimer) is -0.474 z-score; in the assay with p50p50 homodimer it was 0.593 z-score; with p52p52 homodimer it was 0.182 z-score; in assay [1] it was 0.135 z-score; in [2], 0.303 z-score; with RELB subunit;p50 subunit, 0.241 z-score. For the same sequence, the binding signal was 0.325 z-score in the assay with RELB subunit;p52 subunit, -0.224 z-score in [3] and 0.165 z-score in assay [4].

As for GGAGATATCCT, the binding signal in the assay with RELARELA (p65 homodimer) was -0.481 z-score; with p50p50 homodimer, -1.23 z-score; in the assay with p52p52 homodimer it was -0.703 z-score; in [1] it was -0.874 z-score; in assay [2], -0.798 z-score; with RELB subunit;p50 subunit it was -1.04 z-score. Besides, the binding signal with RELB subunit;p52 subunit was -0.872 z-score; in assay [3], -1.35 z-score; in assay [4], -0.82 z-score.

With AAATAATTCCT, the binding signal with RELARELA (p65 homodimer) was 0.497 z-score; with p50p50 homodimer, -0.505 z-score; in the assay with p52p52 homodimer, -0.44 z-score; in assay [1], -0.41 z-score; in [2], -0.399 z-score; with RELB subunit;p50 subunit, -0.654 z-score. Further, the binding signal with RELB subunit;p52 subunit is -0.671 z-score; in assay [3] it was 0.179 z-score; in [4], -0.124 z-score.

For the sequence GGAGAACCCCC, the binding signal with RELARELA (p65 homodimer) came out at 0.892 z-score; with p50p50 homodimer it was 1.01 z-score; with p52p52 homodimer, 1.75 z-score; in [1] it was 1.88 z-score; in assay [2], 1.77 z-score; in the assay with RELB subunit;p50 subunit, 1.42 z-score. Moreover, the binding signal turned out to be 1.59 z-score in the assay with RELB subunit;p52 subunit, 1.21 z-score in [3] and 1.74 z-score in [4].
